Cav32 inh: Cav3.2 calcium influx blockers – cell-based, Fluo-4 calcium fluorescence, FDSS, MLSMR library, primary screen | Voltage-dependent T-type calcium channel subunit alpha-1H (Homo sapiens), O95180 | actives 4% (n = 100,000) | Cav3.2-expressing cells; hits give low values | B-score at 10 µM;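 active = single-dose well whose peak fluorescence ratio is a statistical outlier from its plate by either plate-standardised score or position-corrected B-score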
PLAP act: PLAP enzyme activators, biochemical, luminescence, HTS. actives 1.2% (n = 96,000). purified PLAP enzyme, luminescent substrate read-out; hits give high values. activation fold at 20 µM. Alkaline phosphatase, placental type (Homo sapiens), P05187. AID 696, 2007; in the data active = activation fold above about 2
Target sequence (P05187 whole entry, looked up): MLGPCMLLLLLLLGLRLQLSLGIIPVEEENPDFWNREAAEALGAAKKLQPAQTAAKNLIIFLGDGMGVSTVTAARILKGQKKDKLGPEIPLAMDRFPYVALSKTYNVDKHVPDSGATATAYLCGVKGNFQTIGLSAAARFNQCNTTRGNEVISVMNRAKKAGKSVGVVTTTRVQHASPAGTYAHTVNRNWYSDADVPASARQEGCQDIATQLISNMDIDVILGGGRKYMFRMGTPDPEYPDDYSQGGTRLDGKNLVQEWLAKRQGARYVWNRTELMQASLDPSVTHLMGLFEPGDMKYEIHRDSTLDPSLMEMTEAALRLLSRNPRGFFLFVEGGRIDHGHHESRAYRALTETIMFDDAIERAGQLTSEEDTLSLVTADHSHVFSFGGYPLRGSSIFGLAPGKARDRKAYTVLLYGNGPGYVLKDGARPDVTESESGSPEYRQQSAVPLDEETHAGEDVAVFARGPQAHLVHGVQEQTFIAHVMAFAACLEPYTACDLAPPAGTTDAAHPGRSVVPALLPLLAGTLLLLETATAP
PostGolgi ctrl: growth inhibition of yeast control strain, primary screen, counter-screen for post-Golgi transport modulator project. efflux-deficient yeast background strain, growth absorbance A615, 16 h. actives 5% (n = 98,000). inhibition, % at 10 µM
PostGolgi yeast: phenotypic screen on post-Golgi transport, primary screen; post-Golgi transport phenotypic cell assay; inhibition, % at 10 µM; actives 0.9% (n = 98,000);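 also: yeast cells grown in 1536-well plates; yeast grown about 18 h at 30C before absorbance read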
hDAT+cocaine: changed hDAT dopamine uptake under cocaine IC80, either direction, primary screen, cocaine antagonist project, cell-based, LLC-PK1 hDAT, [14C]-dopamine uptake, MLSMR. Sodium-dependent dopamine transporter (Homo sapiens), Q01959. LLC-PK1 hDAT cells, [14C]-dopamine uptake with cocaine IC80; actives deviate in either direction. B-score at 10 µM. actives 1.3% (n = 110,000);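 active = Z score or B-score, a plate-position-corrected score, falls beyond the plate's 99.7% confidence bounds, in either direction; inactive = both scores lie inside the 99.7% bounds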
Large screens that a line does not name were inactive. Most compounds without a hit are left out; they make up all but 9.6% or so of the library. Rule as the data show it, unless noted: active = inhibition above about 30%; inactive = the rest.

CC(=O)c1cccc(NC(=O)NC(C)c2ccncc2)c1 (stereo not given)	PLAP act 2.2
Cn1c(=O)n(CC(=O)N2CCOCC2)c2ccccc21	none (no result: PLAP act, PostGolgi ctrl, PostGolgi yeast)
N[C@@H](CO)c1nnc([C@H](CC(=O)O)NC(=O)C2CCNCC2)o1	none (no result: PLAP act, PostGolgi ctrl, PostGolgi yeast)
COc1ccc(-c2cc3nc(C)cc(N)n3n2)cc1	hDAT+cocaine -8.4
Cc1ccc(Nc2cc(=O)oc3ccccc23)c(C)c1	PostGolgi ctrl 43.9
Cc1cc(CSc2ccccc2)ccc1NC(=O)c1ccc(Cl)c([N+](=O)[O-])c1	none
COc1ccc(S(=O)(=O)N(Cc2ccccc2)Cc2nc(-c3ccccc3)no2)cc1	Cav32 inh -5.5
Cc1cccc(Cc2cnc(NC(=O)c3ccc(C)o3)s2)c1	Cav32 inh -6.03
Clc1ccc(OCCCn2cncn2)cc1Cl	none
CCCOC(=O)C1C2C=CC(C3CC23)C1C(=O)OCC(=O)c1ccccc1 (stereo not given)	Cav32 inh -5.5
Cc1ccc(-c2nc3cc(NC(=O)C(C)C)ccc3o2)cc1C	none (no result: PLAP act)
c1ccc(-c2n[nH]c3c2CCC3)cc1	none
O=[N+]([O-])c1ccc(/C=N/Nc2nc(-c3ccccc3)c3cc(Br)ccc3n2)o1	PostGolgi ctrl 64.2 (no result: Cav32 inh, hDAT+cocaine)
CCC(=O)Nc1ccc(S(=O)(=O)Nc2ncccn2)cc1	PostGolgi ctrl 31.2
Cc1nn(CC(=O)NCc2cccc3ccccc23)c(=O)c2ccccc12	none
Oc1sc(C=Nc2ccccc2)c2ccccc12	Cav32 inh -5.1
COc1ccccc1N1CCN(C(=O)C(Sc2ccccc2)c2ccccc2)CC1 (stereo not given)	Cav32 inh -4.6
O=c1c2ccccc2nc(SCc2cc(F)cc3c2OCOC3)n1Cc1ccco1	Cav32 inh -5.98
O=C(OCc1nc2ccccc2[nH]1)C12CC3CC(CC(C3)C1)C2	Cav32 inh -6.7
COc1ccccc1NC(=O)C1=C(C)Nc2nc(-c3ccccc3)nn2C1c1ccccn1 (stereo not given)	Cav32 inh -7.6
CCCN(CCC)CCCNC(=O)C1c2cc(OC)c(OC)cc2C(=O)N(C)C1c1cccs1 (stereo not given)	PLAP act 2
COc1ccccc1N1CCN(C(=O)c2cc(-c3ccco3)on2)CC1	none
COc1ccccc1CNc1cc(CSc2ccc(Cl)cc2)nc(C)n1	PLAP act 2
N#Cc1nc(-c2cccs2)oc1NCc1ccccc1Cl	none (no result: Cav32 inh, hDAT+cocaine)
CC(C)(C)n1nnnc1CN(Cc1ccc(F)cc1)Cc1ccco1	Cav32 inh -4.7
C=CCn1c(SCn2nnc3ccccc3c2=O)nc2scc(-c3cccs3)c2c1=O	none
Cc1cccc(C)c1NC(=O)C(c1ccc(Cl)cc1Cl)N1CCCCC1 (stereo not given)	Cav32 inh -5
Cc1ccc(-c2nc(CSCC(=O)N3CCN(c4ccccn4)CC3)c(C)o2)cc1	Cav32 inh -5
CCOC(=O)C1C(=O)C=C(c2ccc(Br)cc2)CC1c1ccco1 (stereo not given)	none
CCOC(=O)N1CCN(C(=O)CSc2nnc(COc3ccc(Cl)cc3)o2)CC1	Cav32 inh -3.25
O=C(CSc1nc2ccccc2[nH]1)NCCCn1ccnc1	PLAP act 2
COC(=O)Cc1cc(=O)n2[nH]c(C(F)(F)F)nc2n1	none
Cc1c(/C=C(\C#N)c2nn(-c3ccccc3)c(N)c2C#N)c2ccccc2n1Cc1ccc(F)cc1	none (no result: Cav32 inh, hDAT+cocaine)
COC(=O)c1ccc(N2CCCCC2)c(NS(=O)(=O)c2ccc(C)cc2)c1	Cav32 inh -3.7, PostGolgi ctrl 30
CC(=O)Nc1nc(SCCCc2ccccc2)n[nH]1	PLAP act 2.4
Cc1ccc2nc(NC(=O)CCNS(=O)(=O)c3ccc(Br)s3)sc2c1	PostGolgi ctrl 42
CCOc1cc(/C=N\NC(=O)c2ccc(NC(=O)CC)cc2)ccc1OC(=O)c1ccccc1	none
CC/C(O)=C1\C(=O)CC(c2ccccc2)CC1=NCCc1c(C)[nH]c2ccc(C)cc12 (stereo not given)	Cav32 inh -4.59 (no result: PLAP act, PostGolgi ctrl, PostGolgi yeast)
CCCn1nc2cc(C(=O)NC3CCc4ccccc43)ccc2c1OCC (stereo not given)	hDAT+cocaine 2.31
Cc1ccc(C)n1N1C(=O)/C(=C\c2ccc(Cl)cc2)SC1=S	PostGolgi ctrl 38.7, PostGolgi yeast 39.8
C/C=C(/C)C(=O)OC1c2c(ccc3ccc(=O)oc23)OC(C)(C)C1OC(=O)/C(C)=C\C (stereo not given)	Cav32 inh -5.1 (no result: PLAP act, PostGolgi ctrl, PostGolgi yeast)
Cc1cc(C)nc(SCC(=O)Nn2cnnc2)n1	none
S=c1[nH]nc(-c2ccco2)n1/N=C/c1ccc(Cl)cc1Cl	PostGolgi ctrl 39
COc1ccccc1N1CCN(C(=O)c2ccc(NC(C)=O)cc2)CC1	hDAT+cocaine -3.1 (no result: Cav32 inh)
Cc1ccc(S(=O)(=O)N(C)CC(=O)Nc2ccncc2)cc1	none
CC(C)Cn1c(C(C)C)nc([N+](=O)[O-])c1Sc1ccc(Cl)cn1	Cav32 inh -5.81 (no result: PLAP act, PostGolgi ctrl, PostGolgi yeast)
COC(=O)c1ccc(C)c(NC(=O)CN(c2cc(OC)ccc2OC)S(C)(=O)=O)c1	none
Cc1nn(-c2ccccc2)c2c1/C(=N/O)CC(C)(C)C2	none (no result: Cav32 inh, hDAT+cocaine)
c1ccc(-c2ccc(-n3ccnc3)cc2)cc1	none
CCOc1ccc(NC(=O)CN(Cc2ccccc2)S(C)(=O)=O)cc1	none (no result: PLAP act, PostGolgi ctrl, PostGolgi yeast)
Cc1ccc(-c2cc3nc(C)cc(NCc4ccco4)n3n2)cc1	PostGolgi ctrl 33, hDAT+cocaine -3.9
CC(C)(C)c1cc(C(C)(C)C)cc(S(=O)(=O)CCc2ccccn2)c1	Cav32 inh -6.85
c1coc(CNc2c3c(nc4ncnn24)CCCC3)c1	none
CNc1nc(SCc2ccc(C)cc2)nc2c1CCCC2	Cav32 inh -6, PostGolgi ctrl 33
O=C1CC(N2CCN(c3ccc(Cl)c(Cl)c3)CC2)C(=O)N1 (stereo not given)	PostGolgi yeast 52
CCOc1cccc(-c2nnc3sc(-c4cc(OC)c(OC)c(OC)c4)nn23)c1	none (no result: Cav32 inh, PostGolgi ctrl, PostGolgi yeast, hDAT+cocaine)
Cc1cc(/C=C(\C#N)C(=O)NCc2cccs2)c(C)n1-c1ccccc1F	Cav32 inh -4.8
O=C(Cn1nnc(-c2cccs2)n1)N1c2ccccc2Sc2ccc(C(F)(F)F)cc21	Cav32 inh -5.4 (no result: PLAP act, PostGolgi ctrl, PostGolgi yeast)
CCOC(=O)C(C)n1ncn2cccc2c1=O (stereo not given)	none
CN1CCC(N(C)C(=O)CCc2nc3ccccc3c(=O)[nH]2)CC1	none
O=C(Nc1nccs1)C(NS(=O)(=O)c1ccc(Br)s1)c1ccccc1 (stereo not given)	Cav32 inh -5.8
Cn1cccc1/C=N/n1c(-c2ccc(Cl)cc2)n[nH]c1=S	none (no result: Cav32 inh)

Bioassay records as filed in PubChem BioAssay.
